Screens: PubChem, National Center for Advancing Translational Sciences (NCATS)
D1 antagonist: antagonists of human D1 dopamine receptor | HEK293 TREx D1 cells, calcium flux, dopamine EC80; stronger effect = lower value | activity change, negative = inhibition, % at 10 µM | 360,000 tested, 3.2% active | AID 504652; in the data active = activity change below about -30%; note: % is set by controls: 0 for no effect and ±100 for the full control effect
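Tetracycline-induced HEK293 Trex D1 cells, force-coupled to calcium, dye-loaded; compounds added and read 180 s, then EC80 dopamine added and calcium flux tracked kinetically another 180 s.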
TRHR ag: activates the human TRH receptor; TRHR cells, calcium flux fluo-8, FDSS agonist mode; activation, % at 2 µM; 360,000 tested, 0.18% active; note: 0% is about no effect
Target sequence (P34981 whole entry, looked up): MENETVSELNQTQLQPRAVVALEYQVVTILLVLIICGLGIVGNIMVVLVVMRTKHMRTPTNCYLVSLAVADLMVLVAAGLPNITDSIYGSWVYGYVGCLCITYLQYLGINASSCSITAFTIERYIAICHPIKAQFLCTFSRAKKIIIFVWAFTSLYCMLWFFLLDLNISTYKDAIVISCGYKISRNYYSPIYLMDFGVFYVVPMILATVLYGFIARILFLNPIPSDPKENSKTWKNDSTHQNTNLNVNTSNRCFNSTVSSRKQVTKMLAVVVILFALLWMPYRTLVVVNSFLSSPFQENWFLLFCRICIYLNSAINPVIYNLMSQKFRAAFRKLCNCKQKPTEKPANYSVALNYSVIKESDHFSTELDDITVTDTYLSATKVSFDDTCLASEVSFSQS
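Read-out: compound-evoked intracellular calcium rise in TRHR cells, fluo-8 dye, kinetic FDSS fluorescence at 1 s/cycle following a 10-cycle baseline. Cells cultured overnight before dye loading (30 min–1.5 h, RT).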
D1 potentiator: potentiators of human D1 dopamine receptor. P21728. HEK293 TREx D1 cells, calcium flux, dopamine EC20 potentiation. potentiation, % at 10 µM. 360,000 tested, 0.036% active. AID 504651; in the data active = potentiation above about 30%; note: 0% is about no effect
TRHR enhancer: allosterically enhances the human TRH receptor; enhancement, % at 2 µM; 360,000 tested, 0.66% active; P34981; TRHR cells, fluo-8 calcium fluorescence, EC20 TRH enhancement; in the data active = enhancement above about 30%; note: 0% is about no effect
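TRHR-expressing cells loaded with fluo-8 calcium dye were read kinetically (ex 480/em 530) during compound addition, then stimulated with an EC20 of TRH (10 nM final). Enhancement of the Gq-mediated intracellular calcium response was scored.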
D1 agonist: activates the human D1 dopamine receptor. activation, % at 2 µM. HEK293 T-REx D1 cells, calcium flux, agonist mode. 360,000 tested, 1% active. P21728; note: 0% is about no effect
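Agonism was scored from calcium flux recorded over 180 s (1 read/s) after pintool compound addition, following a 10-cycle baseline. Cells were inducible force-coupled HEK293 TREx D1, plated overnight at 30 C and loaded with no-wash calcium dye.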
* hit, by the source's call; . = not tested or not shown. Most compounds without a hit are left out; they make up all but 4.6% or so of the library. Cut-off read from the data, not from the text of the source, unless noted: active = activation above about 30%; inactive = the rest.

SMILES	D1 antagonist	TRHR ag	D1 potentiator	TRHR enhancer	D1 agonist
COC(=O)C1=C(c2ccc(OC)c(OC)c2)C[C@@H]2CC[C@H]1N2C(=O)NCc1cc(C)oc1C(F)(F)F	-1	0	-1	-8	0
CCN(CC)S(=O)(=O)c1ccc(C)c(NCC(=O)Nc2ccc(C#N)c(Cl)c2)c1	-37*	1	-9	-4	14
CCOC(=O)C1(CCc2ccccc2)CCN(Cc2csc(C(C)=O)c2)CC1	-6	-1	-2	-3	2
Cc1ccc(C)c(C2(O)CC(C)N(C)CC2C)c1 (stereo not given)	-46*	1	-5	1	1
Cc1ccc(C[n+]2c(-c3ccc(C)cc3)cc(-c3ccc(C)cc3)cc2-c2ccc(C)cc2)cc1	12	0	5	-6	39*
CC(C)N1CCN(Cc2cccc3c2OCO3)CC1CCO (stereo not given)	-1	1	-5	13	1
COC(=O)C1=C(c2ccc(OC)c(OC)c2)C[C@@H]2CC[C@H]1N2C(=O)NC1Cc2ccccc2C1	.	-2	3	-1	-3
CCCC/C(=N\O)c1c[nH]c2ccccc12	9	0	1	0	1
COc1ccc2[nH]c(C)c(CCNCc3cn(C)c4ccccc34)c2c1	-55*	3	-11	-6	41*
CC(C)C[C@H](NC(=O)[C@@H]1CCCN1C(=O)[C@@H](N)Cc1ccc(O)cc1)C(=O)NCC(N)=O	-37*	1	7	-3	1
COc1ccc2c(c1)CC1(CN2C)C(=O)NC(=O)N(c2ccc(C)cc2)C1=O (stereo not given)	0	1	12	-3	2
Cc1ccccc1-n1c(/C=C/c2ccc(N(C)C)cc2)nc2ccccc2c1=O	10	93*	60*	18	197*
CN(C)c1ccc(/C=C2/C(=O)NC(=O)N(CCc3ccc(F)cc3)C2=O)cc1	-1	0	-6	-6	-1
CC1(C)C[C@H]2C=C(C=O)[C@]3(C=O)C[C@]3(C)[C@H]2C1	-57*	1	-4	-19	2
CCOc1ccc(-n2c(O)c(/C=C3\C=Nc4ccccc43)c(=O)[nH]c2=O)cc1	-5	-1	2	-2	32*
COC(=O)C(O)(c1ccc(N=Cc2ccccc2O)c(C)c1)C(F)(F)F (stereo not given)	-15	0	-1	9	1
C/C(=N\Nc1ccccc1)c1c(O)n(C)c(=O)n(C)c1=O	3	2	-2	8	0
CCCCC1C(=O)NC(=S)NC1=O	-3	0	0	0	1
Cn1c(O)c(/C=C/C=Nc2ccccc2)c(=O)n(C)c1=O	7	13	7	3	23
Cc1ccc(/C=C2/C(=O)NC(=O)N(Cc3ccc(F)cc3)C2=O)o1	-4	1	6	-4	6
Oc1ccc(CC2(N3CCCC3)CCCCC2)cc1	7	1	3	2	-1
C=C(C=O)CC1CC(O)[C@]2(C)OC3C[C@@H]4OC5C[C@]6(C)O[C@]7(C)CCC8OC9C[C@]%10(C)OC(/C(C)=C\CO)C(O)CC%10OC9CC(C)C8OC7CC6O[C@]5(C)C/C=C\C4OC3CC2O1 (stereo not given in full)	3	1	-7	6	1
CC(=O)N1CN2CN(C1)CN(C(C)=O)C2	11	1	-1	2	3
CN1CCN(S(=O)(=O)c2ccc(Cl)nc2)CC1	5	0	-2	-3	4
COc1ccc2c(c1)CC1(CN2C)C(=O)NC(=O)N(c2ccc(F)cc2)C1=O (stereo not given)	-82*	0	1	2	1
SMILES	D1 antagonist	TRHR ag	D1 potentiator	TRHR enhancer	D1 agonist
C=CCN1C(=O)NC(=O)/C(=C/C=C/c2ccccc2)C1=O	-34*	1	-11	-5	3
Cc1ccc(/C=C2\C(=O)NC(=O)N(CCc3ccc(F)cc3)C2=O)o1	1	3	-4	37*	6
Cc1cc(OC(=O)c2cccs2)c2c3c(c(=O)oc2c1)CCCC3	-4	-1	-2	-5	5
COC(=O)C1=C(c2ccc3ccccc3c2)C[C@@H]2CC[C@H]1N2C(=O)N1CCCCC1	.	0	-2	-5	-2
CC(N)Cc1cn(Cc2ccccc2)c2ccccc12 (stereo not given)	4	2	-6	4	47*
CC(C)(C)c1ccc(O)c(N=Cc2c(O)ccc3ccccc23)c1	-13	63*	-6	1	258*
CC(=NCCC1=CCCCC1)c1c(O)[nH]c(=O)[nH]c1=O	-19	0	-9	-3	0
